The values below come from PubChem BioAssay (NCI).

The structures appear in SMILES notation. Where “and” joins values, the source holds several entries; their conditions need not be identical. Identical values can stand only once. The panel holds about 83,000 compounds, 20% with a hit somewhere; the sample as a whole holds those more often.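 Method: cells in 96-well plates; compound added at one concentration; 48 h incubation; percent growth measured; values under 10 scored active.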 Calls of active or inactive are those of the source.

Some test systems named below: SR leukemia; RPMI-8226 leukemia; OVCAR-8 ovarian; OVCAR-5 ovarian; OVCAR-4 ovarian; SK-OV-3 ovarian; IGROV1 ovarian; OVCAR-3 ovarian; HS 578T breast; NCI/ADR-RES ovarian; T-47D breast; MDA-MB-435 melanoma; SW-620 colon; MCF7 breast; HCT-116 colon; HCC-2998 colon; KM12 colon; BT-549 breast.
Holding throughout (assay): NCI-60 one-dose screen, 48 h (100 = growth as untreated, 0 = no growth, -100 = all killed)
What all share (conditions): 10 µM unless noted

Consider `COc1ccc(Cn2c(NCCN=C(N)N)nc(=O)n(Cc3ccc(F)cc3)c2=O)cc1`, for which the growth with SR leukemia was 85.5% (inactive); in the test with RPMI-8226 leukemia it was 87.9% (inactive) and 92.2% (inactive); with OVCAR-8 ovarian, 101% (inactive) and 99.9% (inactive); with OVCAR-5 ovarian, 89.9% (inactive) and 95.8% (inactive); in the test with OVCAR-4 ovarian, 101% (inactive) and 92.5% (inactive); with SK-OV-3 ovarian it was 98.8% (inactive) and 96.2% (inactive). The growth in the test with IGROV1 ovarian is 90.3% (inactive) and 103% (inactive); in the test on OVCAR-3 ovarian, 96.5% (inactive) and 104% (inactive); with HS 578T breast, 87.5% (inactive) and 66.2% (inactive); in the test with NCI/ADR-RES ovarian, 114% (inactive) and 103% (inactive); with T-47D breast, 91.4% (inactive) and 87.7% (inactive); with MDA-MB-435 melanoma, 100% (inactive) and 109% (inactive). Besides, the growth in the test with SW-620 colon is 101% (inactive) and 95.1% (inactive); in the test on MCF7 breast, 93.3% (inactive) and 93% (inactive); in the test on HCT-116 colon, 88.7% (inactive) and 98.3% (inactive); with HCC-2998 colon, 104% (inactive) and 102% (inactive); in the test on KM12 colon it was 114% (inactive) and 106% (inactive).
Take `Cc1ccc(S(=O)(=O)Nc2ccc3cc([N+](=O)[O-])ccc3c2[N+](=O)[O-])cc1`: the growth was 91.8% (inactive) and 64.3% (inactive) with SR leukemia; 51.6% (inactive) and 38.2% (inactive) in the test on RPMI-8226 leukemia; 81.3% (inactive) and 96.4% (inactive) with OVCAR-8 ovarian; 96.9% (inactive) and 106% (inactive) with OVCAR-5 ovarian; 81.4% (inactive) and 106% (inactive) with OVCAR-4 ovarian; 78% (inactive) and 103% (inactive) with SK-OV-3 ovarian. Besides, the growth was 75.1% (inactive) and 88.1% (inactive) with IGROV1 ovarian; 46% (inactive) and 98.9% (inactive) in the test on OVCAR-3 ovarian; 77.3% (inactive) and 94.7% (inactive) in the test with HS 578T breast; 79.5% (inactive) and 105% (inactive) with NCI/ADR-RES ovarian; 65.1% (inactive) and 98.3% (inactive) with T-47D breast; 63.3% (inactive) and 91.7% (inactive) with MDA-MB-435 melanoma. Besides, the growth was 91.9% (inactive) and 93.4% (inactive) in the test on SW-620 colon; 89.7% (inactive) and 97.2% (inactive) in the test with MCF7 breast; 83.8% (inactive) and 80.7% (inactive) in the test on HCT-116 colon; 73.5% (inactive) and 91.6% (inactive) in the test with KM12 colon.
`Oc1c(Cl)cc(Cl)cc1Sc1cc(Cl)cc(Cl)c1O`: the growth in the test on SR leukemia is 42.1% (inactive) and 77.1% (inactive) and 107% (inactive); in the test on RPMI-8226 leukemia it was 11.8% (inactive) and -29% (active) and 41.3% (inactive); with OVCAR-8 ovarian, 31.7% (inactive) and 2.65% (active) and 71.7% (inactive); in the test on OVCAR-5 ovarian it was 49.9% (inactive) and 102% (inactive); in the test with OVCAR-4 ovarian, 78.1% (inactive) and 38.2% (inactive) and 93.3% (inactive); in the test with SK-OV-3 ovarian, 74.6% (inactive) and 96.4% (inactive). Also, the growth with IGROV1 ovarian was 56.5% (inactive) and 33.3% (inactive) and 73.7% (inactive); in the test with OVCAR-3 ovarian, 47.1% (inactive) and 11.6% (inactive) and 76.5% (inactive); with HS 578T breast, 47.9% (inactive) and 53.5% (inactive) and 78.2% (inactive); in the test with NCI/ADR-RES ovarian, 15.8% (inactive) and 10.8% (inactive) and 82.7% (inactive); with T-47D breast, 77.4% (inactive) and 52.2% (inactive) and 80.7% (inactive); in the test on MDA-MB-435 melanoma, 51% (inactive) and 26.6% (inactive) and 92.5% (inactive). The growth was 15.7% (inactive) and 26.6% (inactive) and 83% (inactive) with SW-620 colon; 73.1% (inactive) and 5.37% (active) and 69.8% (inactive) with MCF7 breast; 18.7% (inactive) and 11.8% (inactive) and 76.7% (inactive) in the test on HCT-116 colon; 50% (inactive) and 23.1% (inactive) and 86% (inactive) in the test on HCC-2998 colon; 46.7% (inactive) and 21% (inactive) and 80.2% (inactive) with KM12 colon.
In the case of `O=CC(O)C(O)C(O)CO` (stereo not given), the growth with SR leukemia is 109% (inactive) and 89.6% (inactive); with RPMI-8226 leukemia, 81.9% (inactive) and 122% (inactive); with OVCAR-8 ovarian, 110% (inactive) and 106% (inactive); with OVCAR-5 ovarian, 57.6% (inactive) and 97.7% (inactive); in the test on OVCAR-4 ovarian it was 101% (inactive) and 114% (inactive); with SK-OV-3 ovarian, 116% (inactive) and 101% (inactive). In addition, the growth in the test with IGROV1 ovarian was 105% (inactive); in the test with OVCAR-3 ovarian, 106% (inactive); in the test with HS 578T breast, 98.4% (inactive) and 106% (inactive); with NCI/ADR-RES ovarian, -41.1% (active) and 106% (inactive); in the test on T-47D breast, 109% (inactive) and 96.5% (inactive); in the test on MDA-MB-435 melanoma, 112% (inactive) and 109% (inactive). In addition, the growth was 107% (inactive) and 104% (inactive) in the test on SW-620 colon; 97.5% (inactive) and 94.6% (inactive) in the test with MCF7 breast; 112% (inactive) and 102% (inactive) in the test with HCT-116 colon; 101% (inactive) in the test with HCC-2998 colon; 103% (inactive) and 102% (inactive) with KM12 colon.
`O=C1c2ccccc2C(=O)c2c(NCCNCCO)ccc(NCCNCCO)c21`: the growth in the test with SR leukemia was 57.6% (inactive) and 5.34% (active) and -17.9% (active); in the test on RPMI-8226 leukemia, 55.6% (inactive) and 54% (inactive) and 33.8% (inactive); in the test with OVCAR-8 ovarian, 0.849% (active) and 17.5% (inactive); in the test with OVCAR-5 ovarian, -51.8% (active) and 43.9% (inactive) and 35.5% (inactive); with OVCAR-4 ovarian, -16.3% (active) and 1.58% (active) and 1.59% (active); in the test on SK-OV-3 ovarian, -4.52% (active) and 27.8% (inactive) and 34.9% (inactive). For the same molecule, the growth with IGROV1 ovarian is 29.1% (inactive) and 16.9% (inactive); with OVCAR-3 ovarian it was 64.1% (inactive) and 44.1% (inactive); in the test on HS 578T breast, -20.7% (active) and -14.7% (active) and 30.7% (inactive); with NCI/ADR-RES ovarian, -24.9% (active) and 93.1% (inactive) and 102% (inactive); in the test with T-47D breast, -3.06% (active) and 10.5% (inactive) and 31.6% (inactive); with MDA-MB-435 melanoma it was 22.6% (inactive) and 43.5% (inactive) and 20.8% (inactive). Besides, the growth in the test with SW-620 colon was 12.2% (inactive) and 27.3% (inactive) and 22.2% (inactive); with MCF7 breast it was -1.56% (active) and 6.38% (active) and 2.38% (active); with HCT-116 colon, -21.4% (active) and 22.7% (inactive) and 17.7% (inactive); in the test with KM12 colon, 8.81% (active) and 41.7% (inactive) and 40.2% (inactive).
Turning to `COc1cc(/C=N/Nc2nc3c([nH]2)c(=O)n(C)c(=O)n3C)ccc1O`, the growth in the test on SR leukemia is 89% (inactive) and 85.3% (inactive); with RPMI-8226 leukemia, 98.3% (inactive) and 103% (inactive); in the test with OVCAR-8 ovarian, 103% (inactive) and 108% (inactive); with OVCAR-5 ovarian it was 107% (inactive) and 111% (inactive); with OVCAR-4 ovarian it was 108% (inactive); with SK-OV-3 ovarian, 104% (inactive) and 109% (inactive). Besides, the growth with IGROV1 ovarian is 110% (inactive) and 124% (inactive); in the test on OVCAR-3 ovarian, 122% (inactive) and 110% (inactive); with HS 578T breast, 118% (inactive) and 103% (inactive); with NCI/ADR-RES ovarian it was 109% (inactive) and 111% (inactive); with T-47D breast, 93% (inactive) and 102% (inactive); with MDA-MB-435 melanoma it was 104% (inactive) and 116% (inactive). The growth in the test with SW-620 colon is 105% (inactive) and 110% (inactive); with MCF7 breast, 97% (inactive) and 95.2% (inactive); in the test with HCT-116 colon, 100% (inactive) and 108% (inactive); in the test with HCC-2998 colon, 102% (inactive) and 124% (inactive); in the test with KM12 colon, 67.6% (inactive) and 79.4% (inactive).
With `COc1ccc2nc(Cl)cc(C)c2c1`, the growth was 88.2% (inactive) and 82.3% (inactive) in the test on SR leukemia; 95.6% (inactive) and 109% (inactive) with RPMI-8226 leukemia; 101% (inactive) and 47.4% (inactive) in the test with OVCAR-8 ovarian; 93.7% (inactive) and 93.4% (inactive) with OVCAR-5 ovarian; 99.2% (inactive) and 91.8% (inactive) in the test with OVCAR-4 ovarian; 107% (inactive) and 124% (inactive) in the test on SK-OV-3 ovarian. The growth is 108% (inactive) and 132% (inactive) in the test with IGROV1 ovarian; 119% (inactive) in the test on OVCAR-3 ovarian; 113% (inactive) in the test on HS 578T breast; 98.9% (inactive) and 102% (inactive) with NCI/ADR-RES ovarian; 98.5% (inactive) and 128% (inactive) with T-47D breast; 130% (inactive) and 92% (inactive) with BT-549 breast. In addition, the growth in the test with SW-620 colon is 102% (inactive) and 122% (inactive); with HCT-116 colon, 107% (inactive) and 89.6% (inactive); in the test on HCC-2998 colon, 108% (inactive) and 96.1% (inactive); in the test with KM12 colon, 99.3% (inactive) and 124% (inactive).
Take `CNC(=O)c1ccc(C)c(-n2c(C)cc(OCc3ccc(F)cc3F)c(Br)c2=O)c1`: the growth in the test on SR leukemia was 64.9% (inactive) and 85.9% (inactive); with RPMI-8226 leukemia it was 48.2% (inactive) and 74% (inactive); in the test with OVCAR-8 ovarian, 70.3% (inactive) and 86.8% (inactive); with OVCAR-5 ovarian it was 77.1% (inactive) and 86.2% (inactive); in the test on OVCAR-4 ovarian, 73.7% (inactive) and 84.9% (inactive); in the test with SK-OV-3 ovarian, 76.4% (inactive) and 91.3% (inactive). Also, the growth is 84.6% (inactive) and 92% (inactive) with IGROV1 ovarian; 85.1% (inactive) and 101% (inactive) with OVCAR-3 ovarian; 103% (inactive) with HS 578T breast; 80.5% (inactive) and 80.7% (inactive) with NCI/ADR-RES ovarian; 40.9% (inactive) and 58.7% (inactive) in the test on T-47D breast; 75.7% (inactive) and 76.4% (inactive) in the test on BT-549 breast. In addition, the growth in the test with SW-620 colon was 79.9% (inactive) and 95.9% (inactive); in the test on MCF7 breast, 82.8% (inactive) and 90.5% (inactive); in the test on HCT-116 colon, 68.1% (inactive) and 78.4% (inactive); with HCC-2998 colon, 67.5% (inactive) and 72.6% (inactive); with KM12 colon it was 90% (inactive) and 92.5% (inactive).
For the molecule `O=[N+]([O-])c1ccc2nc3c4ccccc4c4ccccc4c3nc2c1`, the growth is 56.6% (inactive) in the test on SR leukemia; 59.4% (inactive) in the test on RPMI-8226 leukemia; 65.9% (inactive) in the test on OVCAR-8 ovarian; 91.7% (inactive) in the test with OVCAR-5 ovarian; 8.96% (active) in the test on OVCAR-4 ovarian; 100% (inactive) with SK-OV-3 ovarian. Also, the growth is 58.8% (inactive) in the test with IGROV1 ovarian; 72.9% (inactive) in the test on OVCAR-3 ovarian; 79.9% (inactive) in the test with HS 578T breast; 58.9% (inactive) with NCI/ADR-RES ovarian; 67.9% (inactive) in the test with T-47D breast; 95% (inactive) in the test on MDA-MB-435 melanoma. For the same molecule, the growth was 63.4% (inactive) in the test with SW-620 colon; 65% (inactive) in the test on MCF7 breast; 33.6% (inactive) in the test on HCT-116 colon; 89.8% (inactive) in the test with HCC-2998 colon; 89.3% (inactive) in the test on KM12 colon.
